This is an account of results in PubChem BioAssay (NCATS).

Inconclusive results are not listed. Calls of active or inactive are those of the source. The call rests on the fitted dose curve; in most records, active means well fitted cell-killing curve with a large enough effect; inconclusive means small, poorly fitted or top-dose-only effect, or effect the other way; inactive means no such curve, though single readings can be large or run the other way.
Potency means the concentration at half of the fitted maximal effect.

The first assay can be described thus: Quantitative High-Throughput drug screen in 47 multiple myeloma cell lines against the NCATS MIPE library collection: INA6_PLB cell viability assay (AID 1918965; further: nearly all actives have a fitted effect of over 55% in size). The conditions noted are these: INA6 myeloma viability, CellTiter-Glo ATP luminescence, 48 h; series mostly up to 45.8 µM. The essentials:
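qHTS of the MIPE 4.0 collection: 500 myeloma cells/well, 48 h drug exposure at 37C in 5% CO2, then CellTiter-Glo for 5 min at room temperature before luminescence reading.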
For orientation: In ATP-based viability assays light output follows the ATP content of the culture.
`COC[C@@H](c1ccc(C(F)(F)F)cc1)N1CCN(C2(C)CCN(C(=O)c3c(C)ncnc3C)CC2)C[C@H]1C`: the Potency was 26.4 µM (active).

Turning to `CC(C)(C)COc1ccc(-n2cc(C(=O)O)cn2)cc1C#N`, the Potency entry was “inactive”.

`O=C(Nc1cc(Cl)cc2c1[nH]c1cnccc12)c1cccnc1`: the Potency was 16.6 µM (active).

With `OC[C@H]1O[C@@H](n2cnc3c2NC=NC[C@@H]3O)C[C@H]1O`, the Potency entry was “inactive”.

With `Cc1cnc(C(=O)O)c[n+]1[O-]`, the Potency entry is “inactive”.

Consider `CC(=Cc1ccccc1)C=C1SC(=S)N(CC(=O)O)C1=O`, for which the Potency result was “inactive”.

As for `Nc1ncnc2c1ncn2[C@@H]1O[C@H](CO)C[C@@H]1O`, the Potency entry was “inactive”.

Turning to `Cc1c(NC(=O)c2ccc(C(C)(C)C)cc2)cccc1-c1cn(C)c(=O)c(Nc2ccc(C(=O)N3CCOCC3)cc2)n1`, the Potency is 23.5 µM (active).

Regarding `O=c1c(-c2ccc(O)cc2)coc2cc(O)ccc12`, the Potency entry was “inactive”.

On to `CC(=O)O[C@]1(C(C)=O)CC[C@@H]2[C@@H]3C[C@H](C)C4=CC(=O)CC[C@]4(C)[C@H]3CC[C@@]21C`, for which the Potency was 18.7 µM (active).

For `O=C(NCc1ccncc1)C12C[C@H]3C[C@@H](C1)CC(c1ccc(Cl)cc1)(C3)C2`, the Potency is 20.9 µM (active).

For `COc1ccc(-c2nc(N3CCOCC3)c3sc(CN(C)c4ncc(C(=O)NO)cn4)cc3n2)cn1`, the Potency result is “inactive”.

For `Nc1ncnc2c1ncn2[C@@H]1O[C@@H](CO)[C@H](O)[C@H]1O`, the Potency entry is “inactive”.

For `CNC1CCC(N(Cc2cccc(-c3ccncc3)c2)C(=O)c2sc3c(F)ccc(F)c3c2Cl)CC1` (stereo not drawn), the Potency is 8.33 µM (active).

For `Oc1ccc(C2=Cc3ccc(O)cc3OC2)cc1`, the Potency was 0.662 µM (active).

`NC1=N[C@@]2(c3cc(NC(=O)c4ccc(F)cn4)ccc3F)COC[C@@H]2CS1`: the Potency is 14.8 µM (active).

Consider `CC[C@H]1OC(=O)[C@H](C)C(=O)[C@H](C)[C@@H](O[C@H]2O[C@H](C)C[C@H](N(C)C)[C@@H]2O)[C@](C)(OC)C[C@@H](C)C(=O)[C@H](C)[C@H]2N(CCCCn3cnc(-c4cccnc4)c3)C(=O)O[C@]12C`, for which the Potency result is “inactive”.

For the molecule `c1cc(-c2sc(-c3ccncc3)c(-c3ccncc3)c2-c2ccncc2)ccn1`, the Potency is 18.7 µM (active).

Regarding `CCOC(=O)O[C@]1(C(=O)OCCl)CC[C@@H]2[C@H]3CCC4=CC(=O)C=C[C@]4(C)[C@@H]3[C@@H](O)C[C@@]21C`, the Potency result is “inactive”.

In the case of `C[C@]12CC[C@@H]3c4ccc(O)cc4C[C@@H](CCCCCCCCCS(=O)CCCC(F)(F)C(F)(F)F)[C@H]3[C@H]1CC[C@H]2O` (stereo partly drawn), the Potency entry was “inactive”.

For `C[C@H](NC(=O)C(=O)Nc1ccccc1C(C)(C)C)C(=O)N[C@@H](CC(=O)O)C(=O)COc1c(F)c(F)cc(F)c1F`, the Potency is 18.7 µM (active).

In the case of `CC1CCC(C(=O)N(c2cc(C#CC(C)(C)C)sc2C(=O)O)C2CCC(O)CC2)CC1` (stereo not drawn), the Potency is 26.4 µM (active).

Consider `Cc1cc(OCCCc2c(C(=O)O)n(Cc3cccnc3)c3c(-c4c(COc5ccc(N6CCN([S+](C)(=O)[O-])CC6)cc5)nn(C)c4C)cccc23)cc(C)c1Cl`, for which the Potency is 18.7 µM (active).

As for `O=C(NC1CCOCC1)c1ccc(-c2cc(-c3cn[nH]c3-c3ccccn3)ccn2)cc1`, the Potency entry is “inactive”.

Take `O=C(Nc1cccc(Br)c1)c1cccc(S(=O)(=O)N2CCCCCC2)c1`: the Potency was 18.7 µM (active).

As for `Cc1ccn(-c2ccc(-c3ncco3)cc2)c(=O)c1-c1ccc2nc(N)ncc2c1`, the Potency was 0.662 µM (active).

Turning to `O=C(Nc1c(Cl)cncc1Cl)c1ccc(OC(F)F)c(OCC2CC2)c1`, the Potency was 37.2 µM (active).

With `COc1cccc2c1CCCC2CCCN1CCN(C2CCCCC2)CC1` (stereo not drawn), the Potency is 16.6 µM (active).

As for `COc1ccc(Cc2nccc3cc(OC)c(OC)cc23)cc1OC`, the Potency is 20.9 µM (active).

For `COc1ccc(C2CC(c3ccccc3)=NN2c2ccc(S(N)(=O)=O)cc2)cc1` (stereo not drawn), the Potency is 23.5 µM (active).

Consider `CCc1ccc(C=C2SC(=S)NC2=O)cc1`, for which the Potency was 2.35 µM (active).

For `CC1(C)S[C@H]2[C@H](NC(=O)[C@@H](N)c3ccc(O)cc3)C(=O)N2[C@@H]1C(=O)O`, the Potency was 20.9 µM (active).

For `CC(=NNC(=S)N1CCC1)c1ccccn1`, the Potency entry is “inactive”.

Take `Nc1ncnc2ccccc12`: the Potency entry is “inactive”.

In the case of `CN1CCN(CCOc2cc(OC3CCOCC3)c3c(Nc4c(Cl)ccc5c4OCO5)ncnc3c2)CC1`, the Potency is 2.96 µM (active).

With `O=C(OCC#CCSc1nnc(-c2cccc3ccccc23)o1)c1cc2ccccc2s1`, the Potency result was “inactive”.

As for `CCNc1cc(NC2CCC(O)CC2)nc(Nc2ccc3c(ccn3Cc3ccccc3)c2)n1` (stereo not drawn), the Potency was 16.6 µM (active).

As to `CC=CC(=O)N(CC)c1ccccc1C`, the Potency result was “inactive”.

A further assay in a line: Quantitative High-Throughput drug screen in 47 multiple myeloma cell lines against the NCATS MIPE library collection: JJN3_DSMZ cell viability assay (AID 1918966; further: nearly all actives have a fitted effect of over 50% in size). The conditions noted are these: JJN3 myeloma cells viability, CellTiter-Glo ATP, 48 h; series mostly up to 45.8 µM. The essentials: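 Luminescent ATP measurement with CellTiter-Glo gives viability, scaled between DMSO-only wells (100%) and media-only wells (0%). Cells, 500 per well, faced library compounds for 48 hours at 37C.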
Turning to `CC(C)(C)COc1ccc(-n2cc(C(=O)O)cn2)cc1C#N`, the Potency entry was “inactive”.

For `OC[C@H]1O[C@@H](n2cnc3c2NC=NC[C@@H]3O)C[C@H]1O`, the Potency was 23.5 µM (active).

As for `Cc1c(NC(=O)c2ccc(C(C)(C)C)cc2)cccc1-c1cn(C)c(=O)c(Nc2ccc(C(=O)N3CCOCC3)cc2)n1`, the Potency is 14.8 µM (active).

Regarding `CC(=O)O[C@]1(C(C)=O)CC[C@@H]2[C@@H]3C[C@H](C)C4=CC(=O)CC[C@]4(C)[C@H]3CC[C@@]21C`, the Potency was 20.9 µM (active).

As to `COc1ccc(-c2nc(N3CCOCC3)c3sc(CN(C)c4ncc(C(=O)NO)cn4)cc3n2)cn1`, the Potency is 0.0019 µM (active).

With `Oc1ccc(C2=Cc3ccc(O)cc3OC2)cc1`, the Potency is 1.48 µM (active).

Turning to `c1cc(-c2sc(-c3ccncc3)c(-c3ccncc3)c2-c2ccncc2)ccn1`, the Potency is 16.6 µM (active).

Regarding `CC1CCC(C(=O)N(c2cc(C#CC(C)(C)C)sc2C(=O)O)C2CCC(O)CC2)CC1` (stereo not drawn), the Potency was 18.7 µM (active).

Regarding `Cc1cc(OCCCc2c(C(=O)O)n(Cc3cccnc3)c3c(-c4c(COc5ccc(N6CCN([S+](C)(=O)[O-])CC6)cc5)nn(C)c4C)cccc23)cc(C)c1Cl`, the Potency was 26.4 µM (active).

For the molecule `O=C(NC1CCOCC1)c1ccc(-c2cc(-c3cn[nH]c3-c3ccccn3)ccn2)cc1`, the Potency result was “inactive”.

As for `O=C(Nc1cccc(Br)c1)c1cccc(S(=O)(=O)N2CCCCCC2)c1`, the Potency is 20.9 µM (active).

With `O=C(Nc1c(Cl)cncc1Cl)c1ccc(OC(F)F)c(OCC2CC2)c1`, the Potency entry was “inactive”.

On to `COc1cccc2c1CCCC2CCCN1CCN(C2CCCCC2)CC1` (stereo not drawn), for which the Potency is 20.9 µM (active).

Regarding `COc1ccc(Cc2nccc3cc(OC)c(OC)cc23)cc1OC`, the Potency is 16.6 µM (active).

Turning to `Nc1ncnc2ccccc12`, the Potency result is “inactive”.
